The results in this text go back to paper PMC3218832.

Among the targets are RELARELA (p65 homodimer) (Homo sapiens, UniProt Q04206 1-307); p50p50 homodimer (Homo sapiens, UniProt P19838 7-356); RELB subunit;p50 subunit (Homo sapiens;Homo sapiens, UniProt Q01201;P19838 120-401;7-356).
Common to all, as to experiment: protein binding microarray; high values mean tight binding
What all share (conditions): dsDNA, one strand shown

The target in the next assay is T1, p52p52 homodimer (Homo sapiens, UniProt Q00653 4-332).
T1 sequence: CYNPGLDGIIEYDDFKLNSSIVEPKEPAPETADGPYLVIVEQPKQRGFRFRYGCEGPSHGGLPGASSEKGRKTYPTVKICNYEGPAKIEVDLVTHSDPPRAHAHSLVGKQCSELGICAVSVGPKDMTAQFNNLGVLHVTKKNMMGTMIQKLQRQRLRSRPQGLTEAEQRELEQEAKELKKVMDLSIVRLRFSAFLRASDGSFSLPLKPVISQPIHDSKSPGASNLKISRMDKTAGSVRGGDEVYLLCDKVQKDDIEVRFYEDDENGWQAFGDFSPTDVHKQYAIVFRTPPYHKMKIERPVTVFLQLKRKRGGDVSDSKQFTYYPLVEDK

Assay [1] deals with RELA (p65) subunit of heterodimer;p50 subunit (Homo sapiens;Homo sapiens, UniProt Q04206;P19838 1-307;7-356).
Assay [2] has as its target RELA (p65) subunit of heterodimer;p52 subunit (Homo sapiens;Homo sapiens, UniProt Q04206;Q00653 1-307;4-332).
The next assay concerns the target T2, RELB subunit;p52 subunit (Homo sapiens;Homo sapiens, UniProt Q01201;Q00653 120-401;4-332).
T2 sequence 1: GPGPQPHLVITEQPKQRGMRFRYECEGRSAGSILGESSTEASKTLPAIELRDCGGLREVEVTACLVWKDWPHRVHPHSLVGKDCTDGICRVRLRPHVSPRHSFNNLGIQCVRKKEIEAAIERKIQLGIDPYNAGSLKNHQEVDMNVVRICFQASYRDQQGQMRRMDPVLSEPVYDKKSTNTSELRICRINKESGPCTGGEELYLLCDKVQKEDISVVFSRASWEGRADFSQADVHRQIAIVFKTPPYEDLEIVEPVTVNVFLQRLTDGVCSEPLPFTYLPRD
T2 sequence 2: T1 sequence

The target of assay [3] is C-Rel subunit;p50 subunit (Homo sapiens;Homo sapiens, UniProt Q04864;P19838 1-285;7-356).
The target of assay [4] is T3, C-Rel subunit;p52 subunit (Homo sapiens;Homo sapiens, UniProt Q04864;Q00653 1-285;4-332).
T3 sequence 1: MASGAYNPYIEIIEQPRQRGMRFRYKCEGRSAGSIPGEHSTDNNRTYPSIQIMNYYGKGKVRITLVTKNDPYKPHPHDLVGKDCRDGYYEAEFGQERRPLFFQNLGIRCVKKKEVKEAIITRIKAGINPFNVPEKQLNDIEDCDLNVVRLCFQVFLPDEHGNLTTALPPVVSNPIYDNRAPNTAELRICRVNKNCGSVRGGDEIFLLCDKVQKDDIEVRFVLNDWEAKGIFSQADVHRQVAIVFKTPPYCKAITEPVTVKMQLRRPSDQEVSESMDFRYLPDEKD
T3 sequence 2: T1 sequence

p50p50 homodimer, sequence (P19838 7-356): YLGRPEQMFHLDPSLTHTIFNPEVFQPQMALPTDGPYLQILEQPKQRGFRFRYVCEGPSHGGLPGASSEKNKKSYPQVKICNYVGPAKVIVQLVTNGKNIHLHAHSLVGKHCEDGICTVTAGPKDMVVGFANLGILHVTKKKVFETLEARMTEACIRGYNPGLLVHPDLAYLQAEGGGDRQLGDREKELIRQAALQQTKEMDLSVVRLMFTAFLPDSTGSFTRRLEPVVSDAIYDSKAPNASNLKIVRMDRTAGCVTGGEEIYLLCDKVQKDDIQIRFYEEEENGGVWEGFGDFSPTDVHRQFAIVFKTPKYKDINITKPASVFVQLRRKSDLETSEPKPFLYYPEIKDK
RELA (p65) subunit of heterodimer;p50 subunit, sequence (Q04206 1-307, chain 1 of 2): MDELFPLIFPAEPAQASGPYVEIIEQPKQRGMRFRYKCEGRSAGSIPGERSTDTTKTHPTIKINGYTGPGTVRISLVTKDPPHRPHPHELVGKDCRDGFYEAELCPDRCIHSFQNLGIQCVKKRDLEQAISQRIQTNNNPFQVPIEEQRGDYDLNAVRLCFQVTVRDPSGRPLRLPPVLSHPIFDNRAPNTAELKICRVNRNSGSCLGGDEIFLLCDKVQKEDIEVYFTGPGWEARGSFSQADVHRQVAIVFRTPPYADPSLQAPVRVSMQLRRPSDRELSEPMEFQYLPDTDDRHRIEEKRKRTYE
RELA (p65) subunit of heterodimer;p50 subunit, sequence (P19838 7-356, chain 2 of 2): as the sequence (P19838 7-356) above
RELARELA (p65 homodimer), sequence (Q04206 1-307): as the sequence (Q04206 1-307, chain 1 of 2) above

For CGAAAGATCCC, the binding signal is 0.0219 z-score with RELARELA (p65 homodimer); -0.089 z-score in the assay with p50p50 homodimer; -0.151 z-score with p52p52 homodimer; -0.0254 z-score in [1]; -0.0507 z-score in assay [2]; 0.0265 z-score in the assay with RELB subunit;p50 subunit. For the same sequence, the binding signal was -0.282 z-score with RELB subunit;p52 subunit, -0.258 z-score in [3] and -0.147 z-score in [4].

Consider AAAAGCACCCC, for which the binding signal was -0.281 z-score with RELARELA (p65 homodimer); 0.833 z-score with p50p50 homodimer; 0.946 z-score with p52p52 homodimer; 0.86 z-score in assay [1]; 1.12 z-score in [2]; 0.711 z-score with RELB subunit;p50 subunit. In addition, the binding signal stood at 0.952 z-score with RELB subunit;p52 subunit, 0.423 z-score in assay [3] and 0.69 z-score in [4].

As to AAATTTGCCCT, the binding signal was 0.9 z-score with RELARELA (p65 homodimer); -0.198 z-score with p50p50 homodimer; -0.202 z-score with p52p52 homodimer; 0.0394 z-score in assay [1]; -0.125 z-score in [2]; -0.452 z-score with RELB subunit;p50 subunit. In addition, the binding signal is -0.337 z-score in the assay with RELB subunit;p52 subunit, 0.26 z-score in assay [3] and 0.00992 z-score in [4].

With AAGATCTCCCT, the binding signal came out at 0.0704 z-score with RELARELA (p65 homodimer); 1.15 z-score with p50p50 homodimer; 0.499 z-score in the assay with p52p52 homodimer; 0.913 z-score in [1]; 0.528 z-score in assay [2]; 1.16 z-score with RELB subunit;p50 subunit. The binding signal in the assay with RELB subunit;p52 subunit amounted to 1.02 z-score; in assay [3], 0.475 z-score; in assay [4], 0.202 z-score.

Regarding GGAAGAGCCCT, the binding signal with RELARELA (p65 homodimer) was -0.298 z-score; in the assay with p50p50 homodimer, -0.632 z-score; with p52p52 homodimer it was -0.649 z-score; in [1], -0.191 z-score; in assay [2] it was -0.503 z-score; with RELB subunit;p50 subunit, -0.91 z-score. For the same sequence, the binding signal is -0.727 z-score with RELB subunit;p52 subunit, -0.606 z-score in assay [3] and -0.318 z-score in assay [4].

Turning to GAAGTTTCCCC, the binding signal in the assay with RELARELA (p65 homodimer) came to 2.24 z-score; with p50p50 homodimer it was 1.35 z-score; in the assay with p52p52 homodimer, 2 z-score; in assay [1] it was 2.3 z-score; in assay [2], 1.99 z-score; with RELB subunit;p50 subunit, 2.19 z-score. The binding signal in the assay with RELB subunit;p52 subunit worked out at 2.19 z-score; in assay [3], 1.89 z-score; in assay [4] it was 1.71 z-score.

For CGAATGTCCCC, the binding signal with RELARELA (p65 homodimer) was 0.531 z-score; in the assay with p50p50 homodimer it was 1.1 z-score; with p52p52 homodimer, 0.861 z-score; in assay [1], 1.09 z-score; in assay [2], 1.07 z-score; in the assay with RELB subunit;p50 subunit it was 1.07 z-score. Moreover, the binding signal came to 1.17 z-score with RELB subunit;p52 subunit, 1.01 z-score in assay [3] and 0.868 z-score in assay [4].

On to CAATAAGTCCT, for which the binding signal with RELARELA (p65 homodimer) was 0.325 z-score; with p50p50 homodimer, -1.39 z-score; in the assay with p52p52 homodimer it was -0.437 z-score; in assay [1] it was -0.836 z-score; in assay [2], -0.813 z-score; in the assay with RELB subunit;p50 subunit, -0.817 z-score. For the same sequence, the binding signal with RELB subunit;p52 subunit was -0.698 z-score; in [3] it was -0.578 z-score; in assay [4], -0.74 z-score.

Consider CAATACTTCCT, for which the binding signal is -0.118 z-score in the assay with RELARELA (p65 homodimer); -1.09 z-score with p50p50 homodimer; -0.562 z-score with p52p52 homodimer; -0.687 z-score in [1]; -0.787 z-score in assay [2]; -1.04 z-score with RELB subunit;p50 subunit. The figures for the binding signal (with RELB subunit;p52 subunit; in assay [3]; in assay [4]) were -0.781 z-score, -0.77 z-score and -0.829 z-score, respectively.

As to AGAATTTCCCC, the binding signal was determined as 3.09 z-score in the assay with RELARELA (p65 homodimer); 1.24 z-score in the assay with p50p50 homodimer; 2.64 z-score with p52p52 homodimer; 2.2 z-score in [1]; 2.3 z-score in assay [2]; 2.59 z-score with RELB subunit;p50 subunit. Also, the values for the binding signal (with RELB subunit;p52 subunit; in assay [3]; in [4]) were 2.28 z-score, 1.85 z-score and 2.29 z-score, respectively.

For the sequence CGGTAGCCCCT, the binding signal was determined as 0.0258 z-score with RELARELA (p65 homodimer); 0.991 z-score with p50p50 homodimer; 0.543 z-score with p52p52 homodimer; 0.402 z-score in assay [1]; 0.598 z-score in [2]; 0.503 z-score in the assay with RELB subunit;p50 subunit. Further, the figures for the binding signal (with RELB subunit;p52 subunit; in assay [3]; in [4]) were 0.728 z-score, 0.38 z-score and 0.45 z-score, respectively.

For GAAATTGCCCT, the binding signal with RELARELA (p65 homodimer) is 0.612 z-score; with p50p50 homodimer, -0.312 z-score; with p52p52 homodimer, -0.333 z-score; in [1], 0.0283 z-score; in assay [2], -0.203 z-score; with RELB subunit;p50 subunit, -0.547 z-score. Also, the binding signal in the assay with RELB subunit;p52 subunit is -0.476 z-score; in [3] it was 0.175 z-score; in [4], -0.0915 z-score.

As to GAGGTGACCCC, the binding signal with RELARELA (p65 homodimer) was -0.476 z-score; with p50p50 homodimer, -0.386 z-score; with p52p52 homodimer it was -0.328 z-score; in assay [1] it was -0.534 z-score; in assay [2], -0.428 z-score; in the assay with RELB subunit;p50 subunit, -0.385 z-score. Further, the binding signal is -0.19 z-score in the assay with RELB subunit;p52 subunit, -0.788 z-score in assay [3] and -0.26 z-score in assay [4].

For CGATACACCCT, the binding signal with RELARELA (p65 homodimer) is -0.54 z-score; in the assay with p50p50 homodimer it was -0.733 z-score; with p52p52 homodimer, -0.36 z-score; in [1] it was -0.642 z-score; in assay [2], -0.613 z-score; in the assay with RELB subunit;p50 subunit it was -0.424 z-score. In addition, the binding signal was -0.507 z-score with RELB subunit;p52 subunit, -0.73 z-score in [3] and -0.561 z-score in [4].

Turning to CAAGTATTCCT, the binding signal in the assay with RELARELA (p65 homodimer) is -0.0829 z-score; with p50p50 homodimer it was -1.19 z-score; with p52p52 homodimer, -0.607 z-score; in assay [1] it was -0.839 z-score; in assay [2] it was -0.737 z-score; with RELB subunit;p50 subunit, -0.975 z-score. In addition, the figures for the binding signal (with RELB subunit;p52 subunit; in assay [3]; in assay [4]) were -0.645 z-score, -0.507 z-score and -0.822 z-score, respectively.
